Test results reported in article PMC12136788.
Numbering of substitutions follows the chain as printed. Over roughly 5,800 sequences, “enrichment r” has its median near 0.54; the highest 2% begin near 16. What follows is part of a selection rich in the highest values, with near analogues and random picks from the rest.

B1: chr8:72021249:72022905:-|three_prime_utr|ENSG00000104321|control|control|control (ssRNA)
RNA: GGGAGUUCUACAGUCCGACGAUCGCAGAUAUGUUCAAAUUGGACUGGACUUUGAUGAGAUAUAAUCUCAUUAUUUGAAUGGGUAGAAAAUGAAUUUGCUAGAACACACAUUUUUAAUGAAAAGAAGUAAUAAAUGUAACUAUUCAACAGAGGAUUGAGCAUCA
B2: chr7:152122106:152122213:+|3pUTR|ENSG00000178234|unk|total|mutant (ssRNA)
RNA: GGGAGUUCUACAGUCCGACGAUCAGUGGUUUUUAUCUGAUCAGGAACUUGUCAUGAUUUCCUUUCUCCGACUUCACCGGAGACCGUGCUUUAAAAAAAAAAAAAACUUCUAUUAUUUGUUCCGUAUGUUGUAAGCCGAUCAUUCAACAGAGGAUUGAGCAUCA
B3: chr7:152122106:152122213:+|3pUTR|ENSG00000178234|unk|FALSE|unique (ssRNA)
RNA: B2 RNA with C67U, C68A, C76U, C77A, C83U, C84A, C121U, C122A, C135U, C136A
B4: chr2:112659350:112659462:+|CDS|ENSG00000144136|unk|FALSE|unique (ssRNA)
RNA: GGGAGUUCUACAGUCCGACGAUCCUUGCCAAGGUGGGAGAUUGCAUGGGAGACUCCGGUGACAAACCCUUAAGGCGCAAUAAUAGCUAUACUUCCUAUACCAUGGCAAUAUGUGGCAUGCCUCUGGAUUCAUUCCGUGCCAAACAACAGAGGAUUGAGCAUCA
B5: chr12:49763637:49763739:+|3pUTR|ENSG00000139644|msi1_unk|total|mutant (ssRNA)
RNA: GGGAGUUCUACAGUCCGACGAUCAUGUGUAUCAAGGUACAGCAUCGCCGGGUUCCCCUAAACUUGCCCUGUUUUUGUUUUUUCCGUUUGUUAUCCCCUUACUGAGCGGCCUCUACCCGGUGGCUGUGAUUAAAUGUCCCAAGCCAACAGAGGAUUGAGCAUCA
B6: chr20:17613772:17613873:-|3pUTR|ENSG00000125844|unk|total|mutant (ssRNA)
RNA: GGGAGUUCUACAGUCCGACGAUCAGCCCCGUGGGUGUGUGGGAGGCCGGGCGCUCUGGGGUCUGUCUGUCAGUGCAAUCGUUCCGUGUUUUUUCAGUGGGGCGGGGCGGGAAGCGGGUGGGACCGGGCAGCCAGUUCUCAAAGCAACAGAGGAUUGAGCAUCA

molecular target: MSI1 full-length (mouse, UniProt Q61474 1-362); assay: nsRBNS (natural sequence RNA bind-n-seq); RBNS binding buffer (assumed for nsRBNS): 25 mM Tris pH 7.5, 150 mM KCl, 3 mM MgCl2, 0.01% Triton X-100, 500 ug/ml BSA, 20 U/ml SUPERase-In, 4 C; UNK is unkempt and MSI1 is Musashi-1; names of the RNAs are library labels; protein concentration not given here; high values mean tight binding
Sequence (Q61474 whole entry): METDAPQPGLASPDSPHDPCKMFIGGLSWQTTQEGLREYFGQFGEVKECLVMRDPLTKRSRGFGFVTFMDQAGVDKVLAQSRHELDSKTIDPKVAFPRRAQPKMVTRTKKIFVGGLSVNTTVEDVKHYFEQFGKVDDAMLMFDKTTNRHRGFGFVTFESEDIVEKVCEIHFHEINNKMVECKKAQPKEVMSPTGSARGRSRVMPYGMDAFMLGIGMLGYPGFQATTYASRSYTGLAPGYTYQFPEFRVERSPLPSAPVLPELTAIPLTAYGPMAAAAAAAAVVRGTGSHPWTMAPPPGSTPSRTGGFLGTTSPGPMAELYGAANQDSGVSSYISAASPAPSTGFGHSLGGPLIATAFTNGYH

| Binder | binding signal [enrichment R] |
| --- | --- |
| B1 | 2.75 |
| B2 | 1.74 |
| B3 | 20.2 |
| B4 | 0.737 |
| B5 | 0.481 |
| B6 | 0.811 |
